Source: PubChem BioAssay AID504621 (Broad Institute, 2011)
About 970 (0.31%) of roughly 310,000 compounds were called active.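 Rule for the calls: active = every replicate shows inhibition above about 80%, whatever the replicate mean (limit read from the data); inconclusive = mean inhibition reaches the set limit but some replicate falls short; inactive = the rest.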 Only a selection was taken, and actives are over-represented in it overall.

experiment: growth inhibition of PfHsp90-expressing yeast, primary screen, antimalarial PfHsp90 inhibitor project, S. cerevisiae, BacTiter-Glo luminescence, single point, set 2 (AID 504621); conditions: BacTiter-Glo ATP, 48 h, at 9.4 µM, stronger effect = higher value;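 note: yeast relying on Plasmodium falciparum Hsp90 in place of its own; 0% = DMSO neutral controls and 100% = 20 µM radicicol positive controls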

Row | Compound | inhibition
1 | CC(=O)OC1C2(CC3N4C(=O)C5(CO)SSC4(CC31O)C(=O)N5C)OC(C)C(C)(C)C2=O (centres undefined) | 11.7% (inactive)
2 | CCCCCCCCCCCCn1ccc(=N)cc1 | 93.6% (active)
3 | CCC(=O)OC(Cc1ccccc1)(c1ccccc1)C(C)CN(C)C (centres undefined) | 34.8% (inactive)
4 | CC1CC=CCC12C(=O)NC(=S)NC2=O (centres undefined) | 3.23% (inactive)
5 | CC(CC(C#N)(c1ccccc1)c1ccccc1)N1CCCCC1 (centres undefined) | 13.9% (inactive)
6 | CC12CCC3C(CCC4CC(=O)CCC43C)C1CC(=NO)C2=O (centres undefined) | -28.6% (inactive)
7 | CC12CCC(O)CC1CCC1C2CCC2(C)C(C(=O)CC(O)C(F)(F)F)CCC12 (centres undefined) | -14.7% (inactive)
8 | CCC(C)(O)C(=O)OC1C(=O)OC2CC3C(C)=CC(=O)C(O)C3(C)C3C4(O)OCC23C1C(C)C4O (centres undefined) | -25.9% (inactive)
9 | COC1C(O)C(C)OC(OC2CCC3(C=O)C(CCC4C3CCC3(C)C(C5=CC(=O)OC5)CCC43O)C2)C1O (centres undefined) | -24.6% (inactive)
10 | CC1C(=O)OC2CCN3CC=C(COC(=O)C(C)(O)C1(C)O)C23 (centres undefined) | 11.4% (inactive)
11 | CCOC(=O)C1(c2ccccc2)CCN(CC(O)c2ccc(NC(C)=O)cc2)CC1 (centres undefined) | -7.12% (inactive)
12 | O=C(c1ccccc1)C(O)(CN1CCCCC1)c1ccccc1 (centres undefined) | 8.04% (inactive)
13 | CC(=O)C1(O)CCC2C3CCC4=C(Cl)C(=O)CCC4(C)C3CCC21C (centres undefined) | 7.87% (inactive)
14 | CN(C)CC1Oc2ccccc2OC1(O)c1ccccc1 (centres undefined) | 102% (active)
